Test results taken from PubChem BioAssay AID1903 (Southern Research Specialized Biocontainment Screening …, 2009).
Among all 310,000 compounds or so, about 1,200 (0.39%) were called active. How the calls were made is not given here. A selection follows. Entries with a potency or affinity are not part of this list.

Biological target: Large T antigen (Simian virus 40) (UniProt P03070)
Assay: SV40 large T antigen inhibitors, biochemical (AID 1903)
Conditions: SV40 large T antigen ATPase/helicase inhibition assay; at 20 µM; hits give high values

Large T antigen (Simian virus 40), sequence (P03070 whole entry, looked up): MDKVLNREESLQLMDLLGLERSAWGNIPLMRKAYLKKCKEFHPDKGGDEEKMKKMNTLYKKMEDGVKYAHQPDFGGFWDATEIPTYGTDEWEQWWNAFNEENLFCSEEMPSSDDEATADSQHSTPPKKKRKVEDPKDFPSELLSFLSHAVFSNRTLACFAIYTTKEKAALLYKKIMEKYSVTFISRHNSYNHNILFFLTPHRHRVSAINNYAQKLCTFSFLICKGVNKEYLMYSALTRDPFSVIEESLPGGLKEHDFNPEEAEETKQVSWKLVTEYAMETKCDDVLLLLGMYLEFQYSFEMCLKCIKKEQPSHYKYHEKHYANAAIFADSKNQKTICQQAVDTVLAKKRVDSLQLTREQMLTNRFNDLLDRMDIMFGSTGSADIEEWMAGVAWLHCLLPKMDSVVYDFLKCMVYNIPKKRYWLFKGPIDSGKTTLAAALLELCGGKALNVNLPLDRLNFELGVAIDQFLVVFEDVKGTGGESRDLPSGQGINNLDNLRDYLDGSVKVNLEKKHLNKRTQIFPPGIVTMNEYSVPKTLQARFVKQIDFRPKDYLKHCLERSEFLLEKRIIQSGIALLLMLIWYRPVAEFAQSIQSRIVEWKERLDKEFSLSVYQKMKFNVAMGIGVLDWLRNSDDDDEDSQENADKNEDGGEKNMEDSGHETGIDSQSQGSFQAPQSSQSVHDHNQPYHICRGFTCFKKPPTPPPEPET

inhibition, inactive:
CCN1CCN(c2ccc(NC(=O)c3cccc(OCc4ccccc4)c3)cc2)CC1 8.98%
O=C1C2C3C=CC(CC3)C2C(=O)N1/N=C/c1ccc(O)cc1 (configuration not stated) 22.8%
O=C1C2C3C=CC(CC3)C2C(=O)N1/N=C/c1ccccc1O (configuration not stated) -0.603%
COc1ccccc1/C=N/N1C(=O)C2C3C=CC(CC3)C2C1=O (configuration not stated) 5.91%
COc1cc(/C=N/N2C(=O)C3C4c5ccccc5C(c5ccccc54)C3C2=O)ccc1O (configuration not stated) 19.2%
O=C(CSc1nnnn1C1CCCC1)Nc1ccccc1F 14%
COC(=O)c1sc(-c2cccs2)cc1N 20%
CC(=O)Nc1nnc(SCc2ccc(C(=O)Nc3ccccc3F)cc2)s1 5.26%
Oc1ccc(N=Nc2ccccc2)cc1 18.4%
CC1(C)CC(=O)C(N=Nc2ccc(-c3ccccc3)cc2)=C(O)C1 28.9%
O=C(O)c1ccccc1C(=O)Nc1ccccc1NC(=O)c1ccccc1C(=O)O 5.06%
O=C(NC1=NN(c2ccccc2)CC1)Nc1ccccc1F -6.18%
CCCSc1oc(-c2ccco2)nc1S(=O)(=O)c1ccccc1 1.06%
COc1cc(SC)ccc1C(=O)NCCc1c[nH]c2ccccc12 8.89%
CC(C)(C)NC(=O)CSCc1c(Cl)cccc1Cl 3.06%
COc1ccc(-c2c3c([nH]c(=S)c2C#N)CCC3)cc1 34.4%
N#Cc1c(-c2ccc(Cl)cc2)c2c([nH]c1=S)CCCC2 25.6%
N#Cc1c(-c2ccncc2)c2c([nH]c1=S)CCCC2 16.1%
COc1ccc(OC)c(-c2c3c([nH]c(=S)c2C#N)CCCC3)c1 20.7%
O=C(CN1C(=O)/C(=C/c2ccc(C(F)(F)F)cc2)Sc2ccccc21)NCCCN1CCOCC1 6.23%
O=[N+]([O-])c1ccc(N2CCN(c3ccccn3)CC2)c(Cl)c1 9.91%
O=C(CSc1nnc(-c2ccco2)c(-c2ccco2)n1)c1ccccc1 -0.39%
CSc1nnc(-c2ccco2)c(-c2ccco2)n1 54.2%
COc1ccc(-n2nnnc2SCC(=O)NCCc2ccccc2)cc1OC 5.41%
Cc1cccc(-c2noc(CNC(=O)c3ccc4c(c3)OCO4)n2)c1 9.48%
CC(CCc1ccccc1)NC(=O)CCc1cn(C)c2ccccc12 (configuration not stated) 8.16%
CCCCC(CC)CNC(=O)c1cccs1 (configuration not stated) 0.58%
CCCCC(CC)CNC(=O)c1ncn[nH]1 (configuration not stated) 9.07%
CC1(C)CN(c2ccc(F)cc2)C1=O 10%
CC1(C)CN(c2ccc(N3CC(C)(C)C3=O)cc2)C1=O 7.74%
Oc1ccc(N=Cc2ccc(OCc3ccccc3)cc2)cc1 15.6%
CC1CCCC(C)N1/N=C/c1ccc(O)c(O)c1 (configuration not stated) 32.1%
Oc1ccc(/C=N/N=C/c2ccc(O)cc2)cc1 27.4%
COc1ccc(/C=N/N=C/c2ccc(OC)c(O)c2)cc1O 1.26%
CCn1c(CNC(=O)c2ccco2)nnc1SCC(=O)Nc1ccc(Br)cc1F 3.84%
CCN(CC)S(=O)(=O)c1ccc(Cl)c(NC(=O)COc2ccc(OC)cc2)c1 21.5%
COc1ccccc1Cn1cccc1C=O -6.2%
Cc1ccc(CCNC(=O)C2CCC(=O)N2Cc2ccc(F)cc2)cc1 (configuration not stated) 8.48%
CC(=O)Nc1ccc2[nH]ccc2c1 18.6%
C/C(=N\O)c1ccc2[nH]ccc2c1 8.8%
COc1cc(/C=N/NC(=O)C(=O)NCC2CCCO2)cc(Cl)c1O (configuration not stated) 22.2%
Oc1c(Br)cc(/C=N/NC(=S)NCC2CCCO2)cc1Br (configuration not stated) 27.3%
COc1ccc(/C=N/NC(=S)NCC2CCCO2)cc1 (configuration not stated) 7.07%
COc1cc(/C=N/NC(=O)C(=O)NCc2ccco2)cc(Br)c1O 29.1%
COc1cccc(/C=N/NC(=O)CNC(=O)c2ccco2)c1O 23.9%
O=C(NCC1CCCO1)C(=O)N/N=C/c1ccc(O)c(Cl)c1 (configuration not stated) 30.4%
O=C(CNC(=O)c1ccco1)N/N=C/c1ccc(O)c([N+](=O)[O-])c1 -0.16%
COc1cc(/C=N/NC(=O)C(=O)NCc2ccco2)cc(Cl)c1O 28.7%
COc1ccc(OC)c(S(=O)(=O)N2CCC(C(=O)NC3CCCC3)CC2)c1 8.53%
NC(=O)CC(NC(=O)Cc1cccc2ccccc12)c1ccc(NC2CC3CCC2C3)c([N+](=O)[O-])c1 (configuration not stated) 17.8%
O=C(CCn1c(=O)oc2ccccc21)N1CCN(c2ccc(F)cc2)CC1 2.5%
COC(=O)C1=C(C)NC(=O)NC1c1ccco1 (configuration not stated) 8.25%
C=CCOc1ccc(Oc2cc(C)nc(SC)n2)nn1 19.1%
CCCOC(=O)c1cccc(NC(=O)C(C)(C)C)c1 -1.32%
O=C(CNC(=S)N(Cc1ccccc1Cl)C1CCCC1)NCCN1CCOCC1 3.17%
COc1cccc(O)c1CN1CCCC(C(=O)c2cccc(C(F)(F)F)c2)C1 (configuration not stated) 4.62%
Cn1c(=O)c([N+](=O)[O-])c(NCC(O)c2ccccc2)c2ccccc21 (configuration not stated) 21.3%
Cn1c(=O)[nH]c(=O)c2c1nc(CN1CCN(c3cccc(Cl)c3)CC1)n2CCc1ccccc1 1.29%
COc1ccc(-c2c(C#N)c(N)n(N)c(=O)c2C#N)cc1Cl 3.3%
O=C1/C(=C/c2ccncc2)N=C2CCCCCN12 18.3%
COc1ccc(/C=C2\N=C3CCCCCN3C2=O)cc1 3.96%
CN(C)c1ccc(/C=c2\sc3n(c2=O)CCCN=3)cc1 7.47%
COc1cccc(/C=C2\N=C3CCCCCN3C2=O)c1 13.8%
COc1ccc(/C=C2/N=C3CCCCCN3C2=O)cc1 4.2%
COc1ccc(/C=C2/N=C3CCCCCN3C2=O)cc1OC 6.08%
O=c1/c(=C/c2ccc(O)cc2)sc2n1CCCN=2 29.1%
COc1ccc(/C=C2\N=C3CCCCCN3C2=O)cc1OC 13.5%
CCC1Sc2ccc(S(=O)(=O)N3CCN(c4ccccc4)CC3)cc2NC1=O (configuration not stated) -0.58%
O=C1C(=O)N(CCS(=O)(=O)c2ccccc2)c2ccc(F)cc21 3.86%
CN1CC(=O)N(CC(=O)Nc2cccc(S(=O)(=O)N3CCOCC3)c2)C1=O 4.06%
CCCc1nnc(NC(=O)C(=O)NCCN(CC)CC)s1 0.4%
COCCCNC(=O)COc1ccc(-c2nccc(-c3ccccn3)n2)cc1 4.04%
C=CCn1c(SCC(=O)N2CCCC2)nc2c([nH]c3ccccc32)c1=O 5.61%
CCCCn1c(SC(C)C(=O)c2ccc(OC)cc2)nc2cc(S(N)(=O)=O)ccc21 (configuration not stated) 17.9%
COc1cc(OC)c(C(=O)N/N=C/c2ccoc2)cc1OC 13.6%
O=[N+]([O-])c1ccccc1CNCCCCO 0.09%
O=C(NCCC1=CCCCC1)c1ccc(Cl)c(S(=O)(=O)Nc2ccccc2)c1 -7.13%
Cc1ccc(C)c(NC(=O)CN(C)C(=O)c2nn(C)c(=O)c3ccccc23)c1 6.79%
COc1ccc(/C=N/Nc2nc(N3CCCC3)nc(N3CCCC3)n2)cc1 -2.38%
COc1ccc(/C=N/Nc2ncnc(Cl)c2N)cc1OC 19%
Nc1c(Cl)ncnc1N/N=C/c1cccc(O)c1 28.2%
COc1ccc(/C=N/Nc2nc(N3CCCCC3)nc(N3CCCCC3)n2)cc1[N+](=O)[O-] 4.11%
CCOc1cc(/C=N/Nc2nncc(-c3ccccc3)n2)ccc1O 8.31%
CCOc1cc(/C=N/Nc2nnc(C)n2N)ccc1O 24.2%
CCOc1ccc(/C=N/Nc2nc(N3CCCC3)nc(N3CCCC3)n2)cc1OC -0.04%
COc1ccc(/C=N/Nc2nc(Nc3ccccc3)nc(N3CCCCC3)n2)cc1OC -16.1%
O=c1c(Cl)c(Nc2cccc(Cl)c2)cnn1-c1nc2ccccc2s1 -0.81%
COCCCNC(=O)C(C)N1c2cccc3cccc(c23)S1(=O)=O (configuration not stated) 3.72%
CCOC(=O)c1sc(=S)n(-c2ccc(OC)cc2)c1N 15.3%
Cc1ccc(CN2CCN(CC(=O)NCCCN3CCN(c4ccc(F)cc4)CC3)C2=O)cc1 3.02%
CCN1CCCC1CNC(=O)c1ccccc1Cl (configuration not stated) -13.2%
COc1cccc(NC(=O)Cn2cnc3c(oc4nc5c(cc43)CCCC5)c2=O)c1 4.45%
CCNc1nc(NCC)nc(N/N=C/c2cc(OC)c(OC)c(OC)c2)n1 9.56%
CCNc1nc(NCC)nc(N/N=C/c2ccc(O)c(O)c2)n1 6.9%
[C-]#[N+][C@H](O[C@@H]1O[C@H](CO)[C@@H](O)[C@H](O)[C@H]1O)c1ccccc1 13.8%
OCc1ccccc1O[C@@H]1O[C@H](CO)[C@@H](O)[C@H](O)[C@H]1O 10.5%
C/C(=C1/SC(N2CCOCC2)=NC1=O)c1ccc(Br)cc1 -0.65%
CC1CCCCC1NC(=O)C1CCN(S(=O)(=O)c2cccc3nonc23)CC1 (configuration not stated) 6.27%
COc1ccc(OC)c(/C=N/NC(=O)CC2C(=O)NN=C2C)c1 (configuration not stated) 8.18%
COc1ccc(/C=N\NC(=O)C2=NNC(=O)C2C)cc1 (configuration not stated) 21.2%
COc1cc(OC)c(OC)cc1/C=N/NC(=O)CC1C(=O)NN=C1C (configuration not stated) 8.13%
CC1C(=O)NN=C1C(=O)N/N=C/c1cccs1 (configuration not stated) 30%
